This is a sample that favours compounds with a hit; in the whole collection about 0.4% have one here.
UDG counterscr: UDG inhibition counter-screen; FRET deamination/UDG coupled assay, UDG read, 4 h; Potency, µM (highest dose often 115 µM), hits mostly inhibitors; 91,000 tested, 0.14% active; AID 1347430; note: nearly all actives have a fitted effect of over 65% in size
AID inh: inhibitors of human activation induced cytidine deaminase; Q9GZX7; AID deamination FRET fluorescence, UDG-coupled, 4 h; Potency, µM (top dose mostly 115 µM), usual class: inhibitors; 91,000 tested, 0.32% active; AID 1347428; note: nearly all actives have a fitted effect of over 25% in size
Target sequence (Q9GZX7 whole entry, looked up): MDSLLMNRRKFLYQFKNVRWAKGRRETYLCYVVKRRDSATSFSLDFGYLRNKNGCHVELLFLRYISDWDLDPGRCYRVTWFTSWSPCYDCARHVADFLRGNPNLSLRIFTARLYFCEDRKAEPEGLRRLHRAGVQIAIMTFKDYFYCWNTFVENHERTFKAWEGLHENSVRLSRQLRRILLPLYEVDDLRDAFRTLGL
Of the large screens only hits and unclear results are named; the others gave an inactive call; ! = repeats disagree. Calls come from the whole dose curve; as a rule, active = well fitted curve in the direction sought with a large enough effect; inconclusive = small, poorly fitted or top-dose-only effect, or another doubt; inactive = no such curve, though single readings can be large; an effect the other way counts as inactive or inconclusive.

COc1cccc(-n2c(SCC(=O)Nc3cccc(C)c3)nc3c([nH]c4ccccc43)c2=O)c1	AID inh 13µM
Cc1cc2oc(C(=O)Nc3cccc(Cl)c3C)cc(=O)c2cc1C	none
CCOC(=O)c1ccc(NC(=O)CSc2nnc(-c3cccc(Cl)c3)n2Cc2ccco2)cc1	none
Cn1c(SCc2ccc(F)cc2)nc2ccc(C(=O)NCc3ccc(F)cc3)cc21	AID inh 28µM
COc1ccc(-n2c(Cc3ccccc3)nnc2SCc2nc(-c3ccccc3C)no2)cc1	AID inh 32µM
CCN(CC(=O)NC(C)(C)C)C(=O)Cn1c(=O)c2c(ncn2C)n(C)c1=O	none
COc1ccccc1NC(=O)CSC1=Nc2ccccc2C2=NC(CC(=O)NCCc3ccccc3)C(=O)N12 (stereo not drawn)	none
COc1ccccc1Nc1nn2c(=O)c3ccc(C(=O)NCc4cccs4)cc3nc2s1	none
Cc1n[nH]c(C)c1S(=O)(=O)Nc1ncn(Cc2ccc(F)cc2Cl)n1	none
CCN(CC(=O)NC)S(=O)(=O)c1ccc(C)c2ncccc12	none
CC(=O)N1CCc2c(sc3nc(SCC(C)C)n(-c4ccc(F)c(Cl)c4)c(=O)c23)C1	none
Cc1ccc(C)c(CNC(=O)C2CCCCN2S(=O)(=O)c2ccc(F)cc2)c1 (stereo not drawn)	UDG counterscr inconclusive
CCOc1ccc(C(=O)Nc2ccc3nc(N(CC)CC)cc(C)c3c2)cc1	none
COc1ccc(N2CCN(C(=O)c3cc4c(-c5ccccc5F)nn(C)c4s3)CC2)cc1	AID inh inconclusive
Cc1ccc(C)c(C(=O)CSc2nc(-c3ccccc3)nc3c2CCCC3)c1	none
CCN1c2cc(C)ccc2-n2cccc2C12CCN(C(=O)Nc1cc(OC)c(OC)c(OC)c1)CC2	UDG counterscr 89µM, AID inh inconclusive
CCN(CC)CCNC(=O)c1ccc2c(=O)n3nc(Nc4ccccc4OC)sc3nc2c1	AID inh 71µM
CCCOc1ccc(C(=O)N(Cc2ccc(C(C)C)cc2)C2CCS(=O)(=O)C2)cc1 (stereo not drawn)	AID inh inconclusive
Cc1nnc(SCc2nc(-c3ccc(Cl)cc3)no2)n1-c1ccc(F)cc1	UDG counterscr 79µM, AID inh inconclusive
COc1ccc2c(c1)Cc1sc(NC(=O)c3ccc(Cl)cc3)nc1-2	AID inh 32µM
CNC(=O)NC(=O)C(C)OC(=O)c1cc(C(F)(F)F)cc(C(F)(F)F)c1 (stereo not drawn)	none
CCC1CN(CC(=O)Nc2ccc(NC(C)=O)cc2)c2ccccc2S1 (stereo not drawn)	none
Cc1c(Br)cc(C(=O)NC2CC3CCC2(C)C3(C)C)c(C)c1C (stereo not drawn)	none
CCCCn1c(O)c(C2=Nc3ccccc3SC(c3ccc(O)cc3)C2)c(=O)[nH]c1=O (stereo not drawn)	none
CCCCc1ccc(NC(=O)CC2CCCCC2)cc1	none
Cc1cccc(N2CCN(C(=O)c3cc4ccc5cccnc5c4[nH]3)CC2C)c1 (stereo not drawn)	UDG counterscr inconclusive, AID inh 35µM
COc1ccc(CCN2CCC(CNC(=O)c3cnn(-c4ccccc4)c3C3CCN(C(=O)OC(C)(C)C)CC3)CC2)cc1	AID inh inconclusive
COc1cccc(Cn2cc(C(=O)c3ccc(Cl)cc3)c(=O)c3ccccc32)c1	AID inh 28µM
Cc1cccc(-n2c(SCc3nc(-c4ccccc4C)no3)nnc2-c2ccccc2)c1	none
Cc1ccc(CCC(=O)NCCCN2CCCC2)cc1	none

Assay outcomes deposited in PubChem by National Center for Advancing Translational Sciences (NCATS).
